Data as given in PubChem BioAssay AID651558 (National Center for Advancing Translational Sciences (NCATS), 2012).
About 480 (40%) of roughly 1,200 compounds were called active. Another 29% or so got no clear call; they are omitted. Calls follow the shape of the dose curve; as a rule, active = well fitted inhibition curve with a large enough effect; inconclusive = small, poorly fitted or top-dose-only effect; inactive = no such curve, though single readings can be large or run the other way. The list shows a part of the results.

Test: qHTS Assay to Find Inhibitors of Chronic Active B-Cell Receptor Signaling: Hit Validation in Primary Screen; also: nearly all actives have a fitted effect of over 75% in size
Settings: ABC-DLBCL IkB-luc/CBR ratio luminescence, 4 h; series mostly up to 46.1 µM; activity change, negative = inhibition: at the top concentration
Source text: Diffuse large B-cell lymphoma (DLBCL) is the most common category of non-Hodgkin lymphoma, with ~20,000 new cases per year in the United States. DLBCL should be regarded as a collection of different neoplasms. Microarray gene expression analysis has defined two principal types of DLBCL, named for their similarity to normal B cell stages or activation states: a germinal center B-cell (GCB) type, and an activated B-cell (ABC) type. In ABC-DLBCL, a constitutive high-level activity of the NF-kappaB family of transcription factors has been observed (1) and NF-kappaB target genes are more highly expressed in ABC primary tumors than in GCB tumors. Functional studies have shown a constitutive high-level activity of the IkappaB (inhibitor of kappa-B) kinase (IKK) complex. […] Further analysis of DLBCL primary tumors for NF-kappaB target gene expression imply that although CARD11 is required for constitutive IKK activity in all ABC-DLBCL lines, mutations in CARD11 may be the root cause of IKK activation only in lines or tumors with such mutations. In other words, CARD11 mutations may explain NF-kappaB activation in only 10% of ABC-DLBCL cases. […] This process has been termed 'chronic active BCR signaling' (CABS). The goal of this screen is to find small-molecule inhibitors of the CABS pathway found in ABC-DLBCL lines using a cell-based assay that measures IkappaBalpa stability, which has already been extensively validated in the OCI-Ly3 line (PubChem AID:445; REF: 4). […] A cell-sensor assay for I-kappa-B-alpha stabilization has been developed. The assay uses green (CBG68) and red (CBR) emitting beetle luciferases [Chroma-GloTM developed by Promega Corp.] where the green luciferase is fused to IkappaBalpha and the red luciferase is present in its native state. Both luciferase genes are stably present in the TMD8 human ABC DLBCL cell line, but their expression is under the control of tetracycline-inducible promoters. Following the addition of doxycycline to induce expression of the luciferases, the green luminescence in control cultures rises only slowly because the CBG fusion partner IkappaBalpha is targeted by IKK activity for rapid degradation. In contrast, green luminescence rises rapidly in the presence of proteasome inhibitors or IKK inhibitors. The rise in red luminescence of CBR is not affected by proteasome or IKK inhibitors, and serves as normalization for cell number and nonspecific effects. Compounds were screened as a concentration-titration series that ranged from 46 uM to 3 nM. NIH Molecular Libraries Probe Production Network [MLPCN] NIH Chemical Genomics Center [NCGC] MLPCN Grant: R03 DA031086 PI Name: Dr. R. Eric Davis
Cells were seeded in 1536-well plates at 5000 cells/4uL in IMDM medium containing 0.5% FBS, w/o phenol red, 1% penicillin/streptomycin. Then, 23 nL of compounds or DMSO were delivered to each well using a pin tool. One uL 20ng/ml doxycycline was then dispensed into white solid 1536-well plates and the plates were incubated at 37C/5% C02 in a cell incubator for 4 hrs. Then 4 uL luminescent substrate mix (in-house prepared: 150 mM Tris-Cl, pH 7.6, 3 mM MgCl2, 1% Triton X-100, 5 mM DTT, 0.2 mM CoA, 0.15 mM ATP, 5 mM D-luciferin, final concentrations) was added to each well. The plate was incubated at r.t. for 10-15 min. The plates were measured on a ViewLux plate reader for green luminescence (540/20 nm filter) and red luminescence (618/8 nm filter). The green and red luminescent signals were corrected for red and green luminescence filter overlap using previously determined filter calibration constants (determined using the procedure outlined in the Promega Technical Manual; REF 4). The %Activity was determined from the ratio of corrected green/red luminescent values. MG132 were used as control. Green luminescent and ratio %Activity was determined by normalizing to the difference in signal between basal cells (0% Activity) and cells incubated with 10 uM of the proteasome inhibitor MG-132 (100% Activity). […]
% is scaled to controls: 0 for no effect and ±100 for the full control effect; potency is read from the fitted curve at half-maximal effect.

| SMILES | Potency | activity change, negative = inhibition |
| --- | --- | --- |
| COc1cc2c(cc1O)CC[C@@H]1[C@@H]2CC[C@]2(C)[C@@H](O)CC[C@@H]12 | 18400 nM (active) | – |
| O=c1c2ccccc2nc(/C=C/c2ccc([N+](=O)[O-])o2)n1-c1ccc(O)cc1 | 4110 nM (active) | – |
| O=C1C(=O)c2cccc3cccc1c23 | 18400 nM (active) | – |
| CCCCOCCCn1c(N)c(C(=O)OCCOC)c2nc3ccccc3nc21 | – | 7.36% (inactive) |
| C=CC[C@@H](CC/C=C/C=C/CC/C=C\[C@@H]1CSC([C@@H]2C[C@@H]2C)=N1)OC | 820 nM (active) | – |
| C#CCOc1cc(C2C3=C(COC3=O)Nc3cc4c(cc32)OCO4)ccc1OC (stereo unspecified) | 1460 nM (active) | – |
| COc1cc(C2c3cc4c(cc3CC3COC(=O)C32)OCO4)cc(OC)c1OC (stereo unspecified) | – | 56.7% (inactive) |
| CC[C@]12CC[C@H](O)CC1=CCC1C2CC[C@]2(C)C(=O)CCC12 (stereo partly specified) | – | -9.41% (inactive) |
| Cc1cc(C)c(C(=O)CN2CCOCC2)c(C)c1 | – | -10.1% (inactive) |
| C/C(=N\N1CCCCC1)c1c(O)[nH]c(=O)[nH]c1=O | – | -16.6% (inactive) |
| CN(C)C(=S)SSC(=S)N(C)C | 16400 nM (active) | – |
| COc1cc2c(c(OC)c1OC)-c1ccc(O)c(=O)cc1C(NC(C)=O)CC2 (stereo unspecified) | 231 nM (active) | – |
| CCc1ccccc1N1C(=O)/C(=C/c2ccc(N3CCN(C)CC3)o2)C(=O)NC1=S | – | 27.4% (inactive) |
| COc1ccc(C=C2C(=O)N(C)C(=O)N(C)C2=O)cc1COc1ccc(NC(C)=O)cc1 | – | -14.9% (inactive) |
| CCNC(=O)[C@H]1O[C@@H](n2cnc3c(N)ncnc32)[C@H](O)[C@@H]1O | 130 nM (active) | – |
| CCC(=NCCC(c1ccccc1)c1ccccc1)c1c(O)[nH]c(=O)[nH]c1=O | 20600 nM (active) | – |
| COc1ccc(-c2nn(CCC#N)cc2C(=O)Nc2ccc(C(C)=O)cc2)cc1[N+](=O)[O-] | – | 81.1% (inactive) |
| COc1cc([C@@H]2c3cc4c(cc3[C@H](O)[C@H]3COC(=O)[C@H]23)OCO4)cc(OC)c1OC | 46.1 nM (active) | – |
| O=c1c2ccccc2[se]n1-c1ccccc1 | 20600 nM (active) | – |
| COc1ccc(C(=O)Oc2cccc3cccnc23)cc1S(=O)(=O)N1CCOCC1 | – | -4.8% (inactive) |
| COc1cc2c(c(OC)c1OC)-c1ccc(O)cc1[C@@H](NC(C)=O)CC2 | 461 nM (active) | – |
